High-throughput results deposited in PubChem BioAssay by National Center for Advancing Translational Sciences (NCATS).
Only some compounds are listed: those with a hit (about 3.2% of all), similar ones and a draw of the others.
GLP-1R inv ag – acts as inverse agonist at human GLP-1 receptor; HEK293 GLP-1R CRE-luciferase, luminescence, 24 h; GLP-1R form is constitutively active; Potency, µM (titrated, usually from 38.3 µM), hits mostly inhibitors; P43220; 1.6% of 410,000 active; also: nearly all actives have a fitted effect of over 55% in size
Target sequence (P43220 whole entry, looked up): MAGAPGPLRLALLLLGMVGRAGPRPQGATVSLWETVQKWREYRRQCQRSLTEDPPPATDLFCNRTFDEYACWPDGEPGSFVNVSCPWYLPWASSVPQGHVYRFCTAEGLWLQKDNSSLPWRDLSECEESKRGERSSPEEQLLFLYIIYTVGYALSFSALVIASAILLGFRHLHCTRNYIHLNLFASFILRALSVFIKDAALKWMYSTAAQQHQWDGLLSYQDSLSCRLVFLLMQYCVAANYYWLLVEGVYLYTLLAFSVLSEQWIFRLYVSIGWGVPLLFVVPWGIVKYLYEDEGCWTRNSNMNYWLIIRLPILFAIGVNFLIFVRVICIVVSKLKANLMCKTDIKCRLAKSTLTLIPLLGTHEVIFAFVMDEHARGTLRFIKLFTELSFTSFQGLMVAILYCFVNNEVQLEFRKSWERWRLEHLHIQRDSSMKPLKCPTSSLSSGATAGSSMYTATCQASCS
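Inverse agonism was detected as reduced cAMP-driven luciferase luminescence after 24 h compound treatment. The cells were HEK293 clones expressing constitutively active human GLP-1R with the reporter. Reporter-only and GPR119 cell lines served as counterscreen controls.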
ClpP mod – qHTS Assay for Activators of ClpP; ATP-dependent Clp protease proteolytic subunit (Bacillus subtilis (strain 168)), P80244; purified B. subtilis ClpP, FRET peptide cleavage, 20 min; Potency, µM (titrated, usually from 57.5 µM); 1.9% of 340,000 active; AID 651965, 2013; active = well fitted falling curve with a large enough effect; inconclusive = small, poorly fitted or top-dose-only effect; inactive = no such curve, though single readings can be large or run the other way; also: the source files actives as falling curves though it sought activators and does not explain the sign; nearly all actives have a fitted effect of over 65% in size
Target sequence (P80244 whole entry, looked up): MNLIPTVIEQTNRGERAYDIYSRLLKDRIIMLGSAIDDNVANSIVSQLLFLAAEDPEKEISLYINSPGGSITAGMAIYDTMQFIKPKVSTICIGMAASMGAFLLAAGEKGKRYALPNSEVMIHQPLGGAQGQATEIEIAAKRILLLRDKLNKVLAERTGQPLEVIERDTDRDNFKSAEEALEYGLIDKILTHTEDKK
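ClpP 10 microg/mL final, pH 8 Tris/KCl buffer with BSA, glycerol, Tween-20; compound pinned in; FRET-FV substrate; RT 20 min; Ex320/Em430; ΔFRET vs ADEP 5.8 microM, DMSO, no enzyme.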
HEK293 tox – cytotoxicity in counter-screen for GLP-1R inverse agonists; HEK293 cAMP-luciferase reporter cells, luminescence, 24 h; Potency, µM (highest dose often 38.3 µM), actives largely listed as inhibitors; 0.13% of 410,000 active; AID 624418;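 also: loss of luciferase light is scored as toxicity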
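Luminescence readout: signal drop marks cytotoxicity. Plated cells grew 12 h at 37 °C, 5% CO2, received 23 nL compound for 24 h, then got luciferase reagent, read after 12 min at RT.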
GLP1R ag – activates the human GLP-1 receptor; P43220; HEK293 GLP-1R CRE-luciferase, luminescence, 4-6 h; cells express a hypersensitive GLP-1R form; Potency, µM (highest dose often 45.6 µM), actives largely listed as activators; 0.007% of 380,000 active
A number is an active result; n = inactive; u = inconclusive; x = no result shown; [ ] = dose if it differs, or a comment. Unless noted, calls follow the shape of the dose curve; as a rule, active = well fitted curve in the direction sought with a large enough effect; inconclusive = small, poorly fitted or top-dose-only effect, or another doubt; inactive = no such curve, though single readings can be large; an effect the other way counts as inactive or inconclusive.

SMILES | GLP-1R inv ag | ClpP mod | HEK293 tox | GLP1R ag
Clc1ccc(-c2nc3ccccn3c2CN2CCCCC2)cc1 | 10µM | u | u | n
COc1ccc(N2CCN(C(=O)c3ccc(NC(=O)c4nsc5ccccc45)cc3)CC2)cc1 | u | n | n | x
Cc1ccc(S(=O)(=O)N2CCN(C(=O)c3ccc(N4CCCC4)c([N+](=O)[O-])c3)CC2)cc1 | n | n | n | n
CC(C)C[C@@H](C(=O)NCc1ccco1)N1C(=O)N2CCc3c([nH]c4ccccc34)[C@@]2(C)C1=O | 10µM | n | n | n
CC(C)(C)CC(C)(C)NCC(O)COc1ccc2c(c1)CCC2 (stereo not drawn) | 10µM | n | u | n
CC1CCN(C(=O)COC(=O)c2cc(Cl)cc(Cl)c2N)CC1 | n | 28.2µM | n | n
CCc1ccc(CNC(=O)c2ccc3nc(SCc4ccc(F)cc4)n(C)c3c2)cc1 | u | n | n | x
O=C1CC(=O)CC(c2ccccc2)C1 | n | n | n | n
CC1(C)CC(=O)C2=C(C1)Nc1ccccc1NC2c1cccs1 (stereo not drawn) | n | x | n | n
Cc1ccc(-n2nc3ccc(NC(=O)c4ccc5c(c4)OCO5)cc3n2)cc1 | u | 14.1µM | n | n
Cn1c(NCC(O)c2ccccc2)nc2c1c(=O)n(Cc1ccc(Cl)c(Cl)c1)c(=O)n2C (stereo not drawn) | 3.2µM | n | n | n
Cc1cc([N+](=O)[O-])cc2ncccc12 | n | n | n | n
Cc1cccc(C(=O)N2CCc3cc(CNC(=O)c4ccco4)ccc32)c1 | n | n | n | x
CCN(CC)C(=O)CSc1n[nH]c(=O)n1CCc1ccccc1 | n | x | n | n
COc1ccc[n+](CC(=O)c2ccc(F)cc2)c1 | x | n | x | x
Cc1ccc(CNC(=O)c2cnn3c(C)c(Cc4c(F)cccc4Cl)c(C)nc23)cc1 | n | u | n | x
CCCCOc1ccc(C(O)C(CN2CCOCC2)c2ccccc2)cc1 (stereo not drawn) | 10µM | n | n | n
Cc1ccc(-c2cc(C)nc3ncnn23)cc1 | n | n | n | n
CCc1cccc(C)c1NC(=O)Cn1ccn(Cc2ccc(Cl)cc2)c(=O)c1=O | n | n | n | x
COC(=O)C1=C(C)NC(C)=C(C(=O)OC)C1C(=O)OCC(=O)c1ccc(F)cc1 | n[7.66 µM] | 32µM | n[7.66 µM] | n
COC(=O)c1cc(NC(=O)c2cc(-c3ccccc3Cl)oc2C(F)(F)F)ccc1N1CCOCC1 | 3.98µM | n | n | n
Cc1cccc(C)c1NC(=O)C(c1ccccc1)n1c(=O)c(-c2cc3ccccc3[nH]2)nc2ccccc21 (stereo not drawn) | u | n | n | x
Cc1cccc(NC(=O)NC(C)CCc2ccccc2)c1 (stereo not drawn) | 10µM | x | n | n
Cc1c(C(=O)N(C)C2CCCCC2)sc2ncnc(N3CCN(c4ccccc4)CC3)c12 | u | n | n | n
CC(NC(=S)NC1CCC(C(C)(C)C)CC1)c1ccccc1 (stereo not drawn) | 10µM | n | n | n
SMILES | GLP-1R inv ag | ClpP mod | HEK293 tox | GLP1R ag
CCN(CC)CCn1c(=N)n(CC(=O)c2ccc(Br)s2)c2ccccc21 | 2.8µM | x | u | n
CCc1ccc2nc(N(Cc3cccnc3)C(=O)c3cccs3)sc2c1 | n | n | n | x
CN1CCC(N(C)C(=O)/C=C/c2cn(-c3ccccc3)nc2-c2cccs2)CC1 | 5.6µM | x | u | n
CN(Cc1ccc(F)cc1)C(=O)c1cccc(S(=O)(=O)N2CCN(c3ccc(F)cc3)CC2)c1 | 10µM | n | n | n
Cn1nc(C(C)(C)C)c([N+](=O)[O-])c1C(=O)Nc1ccc(Br)cc1 | 2.8µM | n | n | n
Cc1ccc(CN2CCC(CNC(=O)Nc3cccc(C)c3C)C2)cc1 (stereo not drawn) | u | n | n | x
Cc1cccc(N2CCN(C(=O)c3ccc4c(c3)OCCO4)CC2)c1C | n[7.66 µM] | n | n[7.66 µM] | n
C=C1C(=O)[C@]23C[C@H]1CCC2[C@]1(C)CCC[C@@](C)(C(=O)O)C1C[C@@H]3O (stereo partly drawn) | 1.8µM | n | u | n
CC(NC(=O)CCSc1nc(-c2ccc3c(c2)OCO3)cc(C(F)(F)F)n1)c1ccccc1 (stereo not drawn) | u | 31.6µM | n | n
COc1ccccc1N1CCN(C(c2ccccc2)c2nnnn2CCc2ccccc2)CC1 (stereo not drawn) | 11µM | n | n | n
CCN1CCCC1CNC(=O)c1cc2c(-c3ccc(Cl)cc3)nn(C)c2s1 (stereo not drawn) | u | n | u | n
COc1cc2c(NC3CCN(C)CC3)nc(N3CCCN(C)CC3)nc2cc1OCCCCN(C)C | x | n | x | x
O=C(NC(NC(=S)Nc1c(Cl)cccc1Cl)C(Cl)(Cl)Cl)c1cccc([N+](=O)[O-])c1 (stereo not drawn) | 5µM | n | 13µM | n
CCN1CCN(CCCNC(=O)Cn2c(-c3cccs3)cc3cc(F)ccc32)CC1 | u | 17.8µM | n | x
CSc1nc(NCc2ccccc2)c2c3c(sc2n1)CN(C)CC3 | n | 14µM | n | n
COc1ccc(N(C)S(=O)(=O)c2ccc3c(c2)n(C)c(=O)c(=O)n3C)cc1 | n | n | n | n
COc1ccccc1NS(=O)(=O)c1ccc(C)c(C(=O)NC2CCN(Cc3ccccc3)CC2)c1 | 11.2µM | n | n | n
CCOC(=O)c1cc2c(ccn2C)n1CC(=O)Nc1ccc(F)cc1 | n | n | n | n
CCC(=O)N1CCN(c2ccc(NC(=O)c3cc4ccccc4o3)cc2Cl)CC1 | 11µM | n | n | n
Cc1ccc(Cl)cc1N1CCN(C(=O)COc2ccc3c(c2)CCC3)CC1 | 10µM | x | n | n
Cc1ccc(C(C)C)c(OCC(=O)Nc2ccc3c(c2)nc(CN2CCCC2)n3C)c1 | 10µM | n | u | n
COC(=O)C1C(=O)C2=C(CC1C)NC(C)=C(C(=O)OCCOc1ccccc1)C2c1ccc(C)o1 (stereo not drawn) | 11µM | n | n | n
O=C(NNC1=C(C(=O)C(F)(F)F)CCC1)c1ccccc1O | 2.8µM | n | n | n
Cc1cccn2c(=O)c(/C=C(\C#N)c3nc4ccccc4n3C)c(Oc3ccc(Cl)cc3)nc12 | n | n | n | x
COc1cc(/C=c2\[nH]c(=O)/c(=C/c3cc(OC)c(OC)c(OC)c3)[nH]c2=O)cc(OC)c1OC | x | n | x | x
SMILES | GLP-1R inv ag | ClpP mod | HEK293 tox | GLP1R ag
COc1cc(/C=N/O)ccc1OCc1ccc(C(=O)O)cc1 | u | n | n | n
Cn1c(=O)c2[nH]c(Br)nc2n(C)c1=O | x | x | x | n
CC1(C)Cc2c(c(-c3ccco3)[nH]c(=O)c2C#N)CO1 | n | n | n | n
COc1ccc(-c2cc(C(=O)N3CCCC3)c3ccccc3n2)cc1OC | n | n | n | n
OCCNCc1cc(Br)ccc1OCc1ccc(Cl)cc1Cl | 6.3µM | n | u | n
CCOc1ccccc1-n1cc2c(c1-c1ccc(OC)cc1)c(=O)n(C)c(=O)n2C | n | n | n | x
CO/N=C1/CC2(CC3CC(C/C=C(/C)CC(C)/C=C\C=C4\COC5C(O)C(C)=CC(C(=O)O3)C45O)O2)OC(/C(C)=C/C(C)C)C1C (stereo not drawn) | x | x | x | n
CCOC(=O)c1c(S(=O)(=O)N2CCCC(C(=O)N(C)Cc3ccccc3)C2)c(C)n(C)c1C (stereo not drawn) | n | n | n | x
CCOC(=O)CSc1nc2cc(OCC)ccc2cc1C#N | n | 16µM | n | n
